The list is a sample of the results.
aSyn UTR act – Activators via SNCA 5'UTR binding, MLPCN. AID 1814. activity score, % (tested at 7.5 µM), hits read low. alpha-synuclein 5'UTR reporter, activators screen. 300,000 compounds, 7.1% hits; in the data active = activity score below about -60%
An asterisk follows results filed as active.

SMILES	aSyn UTR act
CCN1CCC2(CC1)Oc1c(OC)cccc1C1CC(c3cccnc3)=NN12 (configuration not stated)	-127.8*
O=c1c2cnn(-c3ccccc3)c2nc(-c2cccs2)n1-c1cccc(Cl)c1	-63.1*
O=C(Cc1ccccc1[N+](=O)[O-])N1CCc2ccccc2C1	-103.4*
CCCn1c(Sc2nnnn2-c2ccccc2)n[nH]c1=O	-98.1*
CC(C)c1cc(C(F)(F)F)n2nc(C(=O)Nc3ccc4c(c3)OCO4)cc2n1	-83.1*
CCOC(=O)c1ccc(-c2nnc(-c3ccc(Cl)cc3Cl)o2)cc1	-206.5*
Cc1cc(C)[n+]2n1C(=O)C(c1ccccc1)=C2[O-]	-93.3*
CC(C)c1cc(C(=O)Nc2cccc(C(F)(F)F)c2)no1	-101.7*
COc1ccc2cc(-c3ccccc3)ncc2c1	-64.9*
CCS(=O)(=O)N1CCC(C(=O)Nc2ccc3c(c2)CCC3)CC1	-83.4*
CCCCC(=O)NC(c1ccc(N(CC)CC)cc1)c1ccc2cccnc2c1O (configuration not stated)	67.9
Cc1cccc(C(=O)Nc2ccc(C(=O)N3CCCCC3C)cc2)c1 (configuration not stated)	-84.0*
N/C(=N\OC(=O)c1ccccc1)c1cccnc1	-128.2*
CSCCC(=O)N1CCC(n2nccc2NC(=O)c2ccc3c(c2)OCO3)CC1	-84.1*
O=C(c1ccc(Br)o1)N1CCc2ccccc21	-154.4*
CCCNC(=O)c1cc(-c2ccc3c(c2)OCO3)on1	-105.1*
Cc1ccc(-c2nc3ccccn3c2NCc2ccc3c(c2)OCO3)cc1	-163.2*
Cc1ccc2c(c1)N=C(c1ccc(Cl)cc1)CO2	-152.0*
O=C(CCCCl)Nc1nc(-c2ccc3c(c2)OCCO3)cs1	-116.9*
CC(C)(C)C(=O)Oc1ccc2cc(-c3ccc4ccccc4n3)c(=O)oc2c1	-157.3*
c1ccc2c(SCc3cn4ccccc4n3)nncc2c1	-69.6*
COc1ccc(/C=C/C(=O)c2c(C)nc3ccccn23)cc1	-307.6*
Cc1cc(N/C=C/C(=O)c2ccc(Br)cc2)no1	-198.1*
O=C(Nc1ccn(-c2ccccc2)n1)c1ccc(Cl)cc1	-135.8*
O=C(Cn1ncc(N2CCOCC2)c(Cl)c1=O)c1ccc(Cl)cc1	-105.3*
SMILES	aSyn UTR act
O=C(Nc1ccc2oc(-c3ccc(F)cc3)nc2c1)c1ccccc1F	-113.5*
Oc1c(N=Nc2ccccn2)ccc2ccccc12	73.7
Nc1nccc(/C=C/c2ccc(Cl)cc2)n1	-112.4*
COc1ccc2c(c1)O[C@H](c1ccc3c(c1)OCO3)[C@@H](O)C2=O	-85.5*
COc1cc(/C=C/c2ccc(O)cc2)cc(OC)c1	-156.1*
Cc1cc(Cl)c2oc(C(=O)NCCC3CCCCO3)c(C)c2c1 (configuration not stated)	-62.9*
Cc1nc2ccccc2c(=O)n1/N=C/c1ccc([N+](=O)[O-])o1	-63.6*
CC(C)Oc1cccc(C(=O)NC2=NCCS2)c1	-96.1*
COc1ccc(/C=C/c2cc(-c3ccc(C)cc3)o[n+]2C)cc1	89.2
Cc1occc1C(=O)N/N=C/C(Br)=C/c1ccccc1	-219.2*
Cc1cc(/C=C2\C(=O)NN(c3ccccc3)C2=O)c(C)n1-c1ccccc1O	-131.6*
Cc1occc1C(=O)N/N=C/C=C/c1ccc(N(C)C)cc1	-129.2*
CSc1ccc(/C=N/N2CCN(C)CC2)cc1	-94.8*
Cn1c(=O)oc2cc(S(=O)(=O)N3CCCC(C(=O)NC4CCCc5ccccc54)C3)ccc21 (configuration not stated)	63.1
NS(=O)(=O)c1ccc(N=Nc2ccc(O)c3ncccc23)cc1	63.7
O=C(COc1ccc2c3c(c(=O)oc2c1)CCC3)N1CCCCC1	-81.7*
CCc1ccc2c(COC(=O)c3n[nH]c4ccccc34)cc(=O)oc2c1	-175.2*
CC1CN(C(=O)c2cccc(COc3ccccc3Cl)c2)CC(C)O1 (configuration not stated)	-144.9*
CCCCCCCn1c2c(c(=N)c3ccccc31)CCC2	79.4
Clc1ccc(-c2cc(CSc3cccc(Cl)c3)on2)cc1	-66.8*
O=C(Nc1ccc(NC(=O)c2ccco2)nc1)c1cccc(F)c1	-134.2*
Cc1nc(-c2ccc(Cl)cc2)sc1C1(C)CC(c2cccnc2)=NO1 (configuration not stated)	-122.1*
CCOC(=O)C1(CCc2ccccc2)CCN(C(=O)Cc2nonc2C)CC1	-77.6*
CCCCOC(=O)Nc1ccc(N(C)C)cc1	-161.8*
COc1ccc(C(=O)C[n+]2cn(C(F)F)c3ccccc32)c(F)c1	-116.9*
SMILES	aSyn UTR act
CCOC(=O)c1cc(=O)n2c(nc3ccccc32)[nH]1	-99.1*
c1coc(-c2nnc(-c3cccs3)o2)c1	-98.9*
CC(=O)c1cccc(NC(=O)CSc2ccc(-c3ccc4c(c3)OCO4)nn2)c1	-87.0*
Cc1cc(NC(c2cccnc2)c2ccc3cccnc3c2O)no1 (configuration not stated)	77.3
Cc1ccc(O)c(C(=O)/C=C/c2ccc3c(c2)OCCCO3)c1	-188.4*
Cc1cc(C2=NNC(=NC3CC3)SC2)c(C)n1-c1ccccc1	95.2
O=C(/C=C/c1ccccc1)NCc1ccco1	-72.2*
O=C(O)c1c(-c2ccc(Cl)cc2)cn2ccccc12	-166.6*
Clc1ccc(-c2ccc(CNCC3CCCO3)o2)cc1 (configuration not stated)	-67.4*
N#CC1CC(c2ccccc2)=NN1c1ccccc1[N+](=O)[O-] (configuration not stated)	-94.9*
CCN(CC)S(=O)(=O)c1ccc(N=Nc2cc(C)cc(Br)c2O)cc1	-75.9*
CCCCN(C)C(=O)c1cc2cc3ccc(OC)cc3nc2o1	-114.1*
COc1ccc(-c2noc(C3CCCN(C(=O)c4ccccc4)C3)n2)cc1 (configuration not stated)	-75.9*
Cc1cccc(-c2noc(-c3ccc(Cl)cc3[N+](=O)[O-])n2)c1	-150.6*
Cc1ccn2c(NC3CCCC3)c(-c3cccs3)nc2c1	-116.4*
Cc1cc(C(=O)Nc2ccccc2)oc(=O)c1	-84.7*
COc1ccc(Sc2nnc(Cc3ccccc3)c3ccccc23)cc1	-72.7*
COc1ccccc1Nc1nc(C2(C)CCC(=O)O2)cs1 (configuration not stated)	-106.1*
Cn1cccc1C1C=C(c2ccc(C(C)(C)C)cc2)Nc2ncnn21 (configuration not stated)	-114.5*
O=C(Oc1ccc(NC2=C(Cl)C(=O)c3ccccc3C2=O)cc1)c1ccc([N+](=O)[O-])cc1	-109.5*
CC(=O)c1ccc(NC(=O)c2cc(Cl)sc2Cl)cc1	-155.8*
CC(C)c1ccc(NC(=O)C2=NNC(=O)CC2)cc1	-143.2*
CCOC(=O)c1ccc(NC(=O)c2ccnn2C)cc1	-159.2*
O=C(Nc1ccc(Br)cc1)C1Cc2ccccc2O/C1=N\O (configuration not stated)	-158.1*
Cc1ccccc1C(=O)Nc1ccc(N2CCCC2)cc1	-153.5*
SMILES	aSyn UTR act
O=c1n(Cc2ccccc2Cl)nc2n1-c1ccccc1SC2	-87.2*
C=C(C(=O)c1ccccc1)C(C)C(=C)C(=O)c1ccccc1	-148.7*
O=C(Cc1ccccc1[N+](=O)[O-])OCC(=O)c1c[nH]c2ccccc12	-69.3*
Oc1ccc(-c2nnc(SCC3CCCCC3)o2)cc1	-131.6*
CCNC(=O)C(=O)Nc1ccc(OC)c(Cl)c1	-83.4*
O=C(Nc1nccs1)OCc1ccccc1	-80.1*
Cc1ccccc1-c1nc2cc(NC(=O)C3CC3)ccc2o1	-150.0*
Cc1ccc2cc(/C=N/Nc3nc4ccccc4[nH]3)c(Cl)nc2c1	-110.9*
Cc1ccc(Cn2nnnc2CN2CCC(c3nc4ccc(Cl)cc4[nH]3)CC2)cc1	78.3
Cc1ccn2c(=O)nc(SCC(=O)c3ccccc3)nc2c1	-76.0*
COc1ccc(-n2cc(-c3ccccc3)[nH]c2=S)cc1	-90.9*
O=C(Nc1cccc(C(F)(F)F)c1)Oc1ccc(Cl)c2cccnc12	75.1
C/C(=N\NC(=O)c1ccccc1)c1ccc(NC(=O)c2cccs2)cc1	-107.7*
COc1cc(/C=N/OCC(=O)Nc2cc(C)cc(C)c2)ccc1OCc1ccc(Cl)cc1	-128.2*
Cc1ccccc1OCCN1C(=O)c2ccccc2C1=O	-92.9*
c1ccc(C2Oc3ccccc3C3CC(c4cccs4)=NN32)cc1 (configuration not stated)	-164.4*
